TROY signal inh: inhibitors of TROY-dependent NF-kB signaling. Q293 LMP1-TROYcd NF-kB luciferase reporter, 4 h. inhibition, % at 10 µM. AID 1347056. actives 0.98% (n = 360,000);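 active = compounds whose plate-normalised and pattern-corrected inhibition of the luciferase reporter signal at the single screening dose is 50% or more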
TWEAK Fn14 block: blocks TWEAK-Fn14 interaction in a reporter cell assay | actives 2% (n = 360,000) | TWEAK-stimulated Fn14 reporter cells, luciferase luminescence, 8 h | inhibition, % at 10 µM; in the data active = inhibition above about 50%
LGR2 inh: inhibitors of bursicon-induced Drosophila LGR2 receptor cAMP signaling. inhibition, % at 9.99 µM. actives 0.35% (n = 380,000). HEK293 LGR2, CRE-luciferase, bursicon-stimulated, 4 h. AID 720647;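 active = drop in luminescence signal, shown as inhibition above about 50% in the replicate tests, limit read from the data, passing the limit was not always enough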;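 note: agonist challenge used bursicon conditioned medium at about half maximal strength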
HSP90 inh: inhibitors of HSP90 luciferase refolding in rabbit reticulocyte lysate; luciferase refolding luminescence, 3 h; inhibition, % at 5.6 µM; actives 0.91% (n = 290,000);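 active = inhibition above the screen-wide mean plus 3 SD, computed separately per campaign, cut at about 16% in these data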;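 note: 0% = DMSO wells and 100% = 60 µM geldanamycin wells; inhibitors lower the luminescence because luciferase stays unfolded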
The depositor's hits bear a star; . = no result given. Compounds with a hit are over-represented: about 2.2% of the library has one in this group of screens.

SMILES | TROY signal inh | TWEAK Fn14 block | LGR2 inh | HSP90 inh
Cc1ccc(S(=O)(=O)Nc2cccc3ncccc23)s1 | 85* | 108* | . | -1
COc1ccccc1C(=O)Nc1ccc2c(c1)OC[C@H](C)N(CC1CC1)C[C@H](C)[C@H](OC)CN(C)C2=O | . | . | 13 | .
COc1ccc(C(=O)n2cnc3ccccc32)cc1 | -5 | 78* | 20 | 2
O=[N+]([O-])c1ccc(S(=O)(=O)N2CCN(c3ccccn3)CC2)cc1 | -12 | 7 | . | .
COc1ccccc1NS(=O)(=O)c1cccc(NC(=O)Nc2ccccc2)c1 | 46 | 34 | 27 | 1
CCC(=O)NC[C@@H]1[C@@H](c2ccccc2)[C@@H](CO)N1C(=O)C1CC1 | . | . | 8 | .
C[C@@H]1CN([C@H](C)CO)C(=O)c2cc(NS(=O)(=O)c3ccc(F)cc3)ccc2O[C@@H](C)CCCCO[C@H]1CN(C)S(=O)(=O)c1cccs1 | . | . | 17 | .
COc1ccc(Nc2cc(C)c3cc([N+](=O)[O-])ccc3n2)cc1 | -13 | 51* | 1 | 1
O=C(NC(NC(=S)Nc1ccccc1Cl)C(Cl)(Cl)Cl)c1cccc(Cl)c1 (stereo unspecified) | 36 | 76* | 43 | 1
COc1cc(/C=C/c2nc3ccccc3s2)cc(OC)c1O | 27 | 2 | -38 | 5
C[C@@H](NC(=O)C[C@H]1CC[C@@H]2[C@H](COC[C@H](O)CN2C(=O)Nc2cccc(F)c2)O1)c1ccccc1 | . | . | -8 | .
CC(=O)c1ccc(Nc2nc(-c3sc(C)nc3C)cs2)cc1 | 17 | 56* | 97* | .
CCN(C(=S)Nc1cc(S(=O)(=O)N2CCOCC2)ccc1Cl)c1cccc2ccccc12 | 15 | 87* | 12 | -5
O=C1/C(=C\c2ccccc2)SC(=S)N1CCC(=O)N1CCCCC1CCO (stereo unspecified) | 20 | 0 | 2 | -1
CCCN(C)C[C@H]1Oc2cc(C#CCOC)ccc2S(=O)(=O)N([C@@H](C)CO)C[C@H]1C | . | . | -16 | .
CC(C)=CCc1c(O)ccc2c1OC(c1ccc(O)c(O)c1)CC2=O (stereo unspecified) | 42 | 75* | -21 | 1
Cc1ccc(NC(=O)CN2C(=O)C3CCCCN3C(=O)c3ccccc32)cc1 (stereo unspecified) | . | 53* | -11 | -2
C[C@H]1CN([C@@H](C)CO)C(=O)c2cccc(NS(=O)(=O)c3cn(C)cn3)c2O[C@H]1CN(C)C | . | . | 9 | .
O=C(O)CCSc1nc2ccccc2s1 | 69* | 92* | -10 | 12
CCCCNc1nc(NCc2ccccc2)nc2ccccc12 | 55* | 34 | 33 | .
COCC(=O)N(C[C@@H]1N[C@@H](CO)[C@@H]1c1ccc(C2=CCCCC2)cc1)C(C)C | . | . | 4 | .
NC(=O)c1sc2nc3c(c(-c4cccs4)c2c1N)CCCCC3 | -6 | 76* | . | -4
Cc1ccc(Nc2nc(-c3sc(C)nc3C)cs2)cc1 | -8 | 19 | -39 | -1
CNC[C@@H]1Oc2ncc(C#CC3CCCCC3)cc2C(=O)N([C@@H](C)CO)C[C@@H]1C | . | . | -1 | .
Cc1ccc(N(C)S(=O)(=O)c2cccc(C(=O)Nc3nc4ccccc4[nH]3)c2)cc1 | 32 | 54* | 8 | 3
SMILES | TROY signal inh | TWEAK Fn14 block | LGR2 inh | HSP90 inh
COC(=O)c1ccc(NC(=O)c2ccccc2C(=O)Nc2ccc(C(=O)OC)cc2)cc1 | -39 | -30 | . | .
Cc1cc(C)cc(NC(=O)CCCCCN2C(=O)[C@@H]3Cc4ccccc4CN3C2=O)c1 | -6 | 55* | 0 | 1
Cc1[nH]c2ccccc2c1C(=O)CN1CCCCC1C (stereo unspecified) | . | 79* | . | 1
O=C(N[C@H]1CC[C@H](CCn2cc(-c3ccccc3)nn2)O[C@H]1CO)c1ccccc1F | . | . | -2 | .
CCOc1ccc2nc(N3CCC(C(=O)N4CCN(c5ncccn5)CC4)CC3)sc2c1 | -23 | 0 | -49 | .
COc1cc(OC)cc(C(=O)N2CCCc3ccccc32)c1 | 41 | 52* | -5 | 6
CC(C)CCCCCCCCCCCCC(=O)NCC(=O)NC1C(O)C(O)C(Nc2ncnc3nc[nH]c23)OC1C(O)CO (stereo unspecified) | 72* | 97* | . | .
COc1ccc(N2C(=O)N(Cc3ccc(C)cc3)c3ccccc3S2(=O)=O)cc1 | 1 | 0 | -3 | 27*
Cc1nc(N2CCN(C(=O)c3ccco3)CC2)c(C#N)c2c1CCCC2 | 16 | -23 | -6 | -2
CC(C)NC(=O)CSc1ncccc1-c1nc2ccccc2[nH]1 | 4 | -4 | -2 | 0
CCc1ccccc1-n1c(SCC(=O)Nc2ccc3c(c2)OCCO3)nc2[nH]ncc2c1=O | 80* | 88* | 8 | 7
O=C(Nc1ccc2ccccc2c1)c1onc2c1CCCC2 | 16 | 57* | 28 | 3
NC(=O)c1ccc2nc(NC(=O)c3ccc(N)cc3)sc2c1 | -29 | -7 | -31 | 4
O=C(CCC(=O)N1CCOc2ccccc21)NC1CCCCCC1 | 0 | -7 | 15 | 0
O=C(NCC[C@@H]1CC[C@H](NS(=O)(=O)c2ccc(F)cc2)[C@@H](CO)O1)c1ccccc1F | . | . | -17 | .
CN1C(=O)c2cc(NS(C)(=O)=O)ccc2OC[C@H]2O[C@H](CC(=O)N3CCOCC3)CC[C@@H]21 | . | . | -14 | .
CCCN1[C@H](C(=O)NCC)[C@@H](CO)[C@@H]2Cn3c(ccc(-c4ccc(C(=O)N(C)C)cc4)c3=O)[C@@H]21 | . | . | 11 | .
CO[C@@H]1CN(C)C(=O)c2cc(NC(=O)C3CC3)ccc2OC[C@@H](C)N(Cc2cccc(F)c2)C[C@H]1C | . | . | 10 | .
C[C@@H]1CN([C@H](C)CO)C(=O)c2cc(N(C)C)ccc2O[C@@H](C)CCCCO[C@@H]1CN(C)C(=O)CCC(F)(F)F | . | . | -6 | .
COCC(=O)N(C)C[C@H]1Oc2cc(-c3ccccc3F)ccc2S(=O)(=O)N([C@@H](C)CO)C[C@H]1C | . | . | -3 | .
O=c1ccc2ccccc2c2ccccc12 | 52* | 94* | 3 | .
CCOC(=O)c1ccc(NC(=O)COc2cc3oc(=O)c(CC(C)O)c(C)c3cc2Cl)cc1 (stereo unspecified) | 18 | 6 | -32 | 1
COc1ccccc1C(=O)NC(=S)Nc1ccc(Cc2ccncc2)cc1 | 62* | 23 | 1 | 3
CCOC(=O)C1=C(O)/C(=C/c2ccc(-c3ccccc3C(=O)O)o2)SC1=Nc1ccc(C)cc1 | 2 | 58* | 12 | .
CCOC(=O)N1CCC(NC(=O)c2ccc3c(c2)N(C)C(=O)/C(=C/c2cccc(OC)c2)S3)CC1 | 61* | 75* | 4 | 0
COc1ccc2c3c(n(C)c2c1)[C@H](CO)NCC31CN(C(=O)Nc2ccc(F)cc2F)C1 | . | . | -3 | .
